Experimental data taken from the supplement of paper PMC10849652.
About 7,900 targets were measured; listed, in parts, are those with a hit and a random draw of the rest. About 0.6% of all pairs of compound and target were hits. A number with no mark means an inactive call.

Experiments:
Test in all cases: log2 fold change, soluble protein after heating vs DMSO (PISA); higher = thermal stabilisation; K562 cells, 10 uM, 30 min; active = over 0.2 and 3.5 SD of the protein, either way, in both replicates (recomputed)
erlotinib = compound: C#Cc1cccc(Nc2ncnc3cc(OCCOC)c(OCCOC)cc23)c1 [erlotinib]
Outline: (§1)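 K562 cells at 2×10^6 cells/mL were treated with 10 μM compound for 30 min. Aliquots were heated for 3 min across 48°C-58°C, pooled, and extracted in PBS with 0.5% NP-40 at 4°C; soluble protein was the supernatant after 21,000xg for 90 min. Soluble protein was quantified by TMTpro 16plex LC-MS/MS with channel sums equalised, and reported as log2 fold change in thermal stability against DMSO controls, with values from duplicates.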

[1] = compound: C/C(=N\NC(=O)C1=CC(=CC=C1)S(=O)(=O)N2CCOCC2)/C3=C(C=CC(=C3)Cl)O
Outline: as §1

[2] = compound: C1=CC(=C(C=C1Cl)C2=NC3=NC=CN=C3C(=N2)NC4=CC=NC=C4)F
Outline: as §1

[3] = compound: C1=CC(=CC=C1C2=NC3=C(N2)C=C(C=C3)C(=O)N)OC4=CC=C(C=C4)Cl
Outline: as §1

[4] = compound: C1=CC2=C(C=CC(=C2)/C=C\3/C(=O)NC(=NCC4=CC=CS4)S3)N=C1
Outline: as §1

[5] = compound: C1=CC2=NC=CN=C2C=C1/C=C/3\C(=O)NC(=O)S3
Outline: as §1

[6] = compound: C1=CC=C(C=C1)C2=NC(=C(N2)C3=CC=NC=C3)C4=CC(=C(C=C4)Cl)O
Outline: as §1

[7] = compound: C1=CC=C2C(=C1)C3=NNC4=CC=CC(=C43)C2=O
Outline: as §1

[8] = compound: C1CCN(C1)C(=O)NC2=CC=CC(=C2)NC3=NC=C(C(=N3)NCCC4=CN=CN4)Br
Outline: as §1

[9] = compound: C1CN(CCC1(CC2=CC=C(C=C2)Cl)N)C3=NC=NC4=C3C=CN4
Outline: as §1

IRAK-1-4 Inhibitor I = compound: C1COCCN1CCN2C3=CC=CC=C3N=C2NC(=O)C4=CC(=CC=C4)[N+](=O)[O-] [IRAK-1-4 Inhibitor I]
Outline: as §1

ibrutinib = compound: C=CC(=O)N1CCC[C@@H](n2nc(-c3ccc(Oc4ccccc4)cc3)c3c(N)ncnc32)C1 [ibrutinib]
Outline: as §1

[10] = compound: CC(=O)c1cnc2ccc(-c3cc(Cl)c(O)c(Cl)c3)nc2c1N[C@H]1CC[C@H](CN(C)C)CC1
Outline: as §1

ralimetinib = compound: CC(C)(C)Cn1c(N)nc2ccc(-c3[nH]c(C(C)(C)C)nc3-c3ccc(F)cc3)nc21 [ralimetinib]
Outline: as §1

[11] = compound: CC(C)(O)CC(=O)NCCn1ccc2ncnc(Nc3ccc(Oc4cccc(C(F)(F)F)c4)c(Cl)c3)c21
Outline: as §1

[12] = compound: CC(C)C1=C2N=C(C=C(N2N=C1)NCC3=CC=CC=C3)NCCCCCCN
Outline: as §1

[13] = compound: CC(C)C[C@@H](C=O)NC(=O)[C@H](CC(C)C)NC(=O)[C@H](CC(C)C)NC(=O)OCc1ccccc1
Outline: as §1

pinometostat = compound: CC(C)N(C[C@H]1O[C@@H](n2cnc3c(N)ncnc32)[C@H](O)[C@@H]1O)[C@H]1C[C@@H](CCc2nc3cc(C(C)(C)C)ccc3[nH]2)C1 [pinometostat]
Outline: as §1

[14] = compound: CC1=C(C(CC(=O)N1)C2=CC=C(C=C2)C(F)(F)F)C(=O)NC3=C(C=C4C(=C3)C=NN4)F
Outline: as §1

[15] = compound: CC1=C(C2=C(C=C1)C(=O)C3=CC=CC=C3N2CCCN)C
Outline: as §1

Chain of UniProt O14526 (O14526 whole entry, looked up): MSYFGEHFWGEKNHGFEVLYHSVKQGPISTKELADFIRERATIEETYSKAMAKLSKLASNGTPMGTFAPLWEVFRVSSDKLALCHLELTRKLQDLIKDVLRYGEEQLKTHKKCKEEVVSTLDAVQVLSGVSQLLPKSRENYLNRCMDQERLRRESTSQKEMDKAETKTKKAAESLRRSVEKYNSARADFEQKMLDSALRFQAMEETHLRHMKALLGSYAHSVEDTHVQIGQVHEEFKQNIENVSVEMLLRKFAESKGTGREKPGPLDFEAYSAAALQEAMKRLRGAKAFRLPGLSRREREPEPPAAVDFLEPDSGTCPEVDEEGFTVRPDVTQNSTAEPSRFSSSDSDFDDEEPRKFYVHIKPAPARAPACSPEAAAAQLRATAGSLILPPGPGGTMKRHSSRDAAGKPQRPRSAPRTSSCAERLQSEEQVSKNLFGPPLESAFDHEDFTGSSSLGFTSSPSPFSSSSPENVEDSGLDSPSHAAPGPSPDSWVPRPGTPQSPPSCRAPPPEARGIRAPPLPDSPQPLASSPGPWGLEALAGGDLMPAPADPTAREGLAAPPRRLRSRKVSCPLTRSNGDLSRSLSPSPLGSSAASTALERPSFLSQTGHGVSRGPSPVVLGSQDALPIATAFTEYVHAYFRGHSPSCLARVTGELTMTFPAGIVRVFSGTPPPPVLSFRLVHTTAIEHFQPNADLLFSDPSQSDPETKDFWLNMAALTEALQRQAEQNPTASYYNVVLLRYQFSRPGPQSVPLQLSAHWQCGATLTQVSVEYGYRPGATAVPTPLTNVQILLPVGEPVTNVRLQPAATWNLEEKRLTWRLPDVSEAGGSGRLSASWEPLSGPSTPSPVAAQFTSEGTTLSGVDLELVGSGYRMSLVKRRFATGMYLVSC
Chain of UniProt Q13907 (Q13907 whole entry, looked up): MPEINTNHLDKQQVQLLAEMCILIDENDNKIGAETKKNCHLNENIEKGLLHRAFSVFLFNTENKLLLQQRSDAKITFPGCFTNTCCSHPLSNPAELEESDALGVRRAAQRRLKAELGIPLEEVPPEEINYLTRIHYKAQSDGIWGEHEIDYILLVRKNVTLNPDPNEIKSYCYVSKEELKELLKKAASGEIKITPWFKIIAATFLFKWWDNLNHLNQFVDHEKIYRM
Chain of UniProt Q9H6D7 (Q9H6D7 whole entry, looked up): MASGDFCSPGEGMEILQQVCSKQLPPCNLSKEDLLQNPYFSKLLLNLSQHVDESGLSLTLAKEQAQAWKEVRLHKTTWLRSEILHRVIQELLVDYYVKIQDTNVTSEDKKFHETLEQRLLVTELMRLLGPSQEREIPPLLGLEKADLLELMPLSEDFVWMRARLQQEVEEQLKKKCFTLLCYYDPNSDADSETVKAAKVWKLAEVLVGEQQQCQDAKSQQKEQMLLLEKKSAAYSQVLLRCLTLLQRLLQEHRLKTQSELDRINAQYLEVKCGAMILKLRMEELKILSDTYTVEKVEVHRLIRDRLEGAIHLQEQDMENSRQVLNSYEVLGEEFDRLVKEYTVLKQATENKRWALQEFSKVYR
Chain of UniProt P50213 (P50213 whole entry, looked up): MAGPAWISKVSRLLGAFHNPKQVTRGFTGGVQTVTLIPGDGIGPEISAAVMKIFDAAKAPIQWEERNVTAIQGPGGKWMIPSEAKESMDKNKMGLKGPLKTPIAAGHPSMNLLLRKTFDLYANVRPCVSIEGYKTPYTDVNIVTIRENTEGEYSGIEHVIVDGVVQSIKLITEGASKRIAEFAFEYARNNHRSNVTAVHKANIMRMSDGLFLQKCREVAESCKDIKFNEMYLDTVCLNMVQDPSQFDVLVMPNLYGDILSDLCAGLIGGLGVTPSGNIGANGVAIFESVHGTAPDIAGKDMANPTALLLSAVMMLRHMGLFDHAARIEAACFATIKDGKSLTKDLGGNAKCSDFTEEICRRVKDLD
Chain of UniProt Q14687 (Q14687 whole entry, looked up): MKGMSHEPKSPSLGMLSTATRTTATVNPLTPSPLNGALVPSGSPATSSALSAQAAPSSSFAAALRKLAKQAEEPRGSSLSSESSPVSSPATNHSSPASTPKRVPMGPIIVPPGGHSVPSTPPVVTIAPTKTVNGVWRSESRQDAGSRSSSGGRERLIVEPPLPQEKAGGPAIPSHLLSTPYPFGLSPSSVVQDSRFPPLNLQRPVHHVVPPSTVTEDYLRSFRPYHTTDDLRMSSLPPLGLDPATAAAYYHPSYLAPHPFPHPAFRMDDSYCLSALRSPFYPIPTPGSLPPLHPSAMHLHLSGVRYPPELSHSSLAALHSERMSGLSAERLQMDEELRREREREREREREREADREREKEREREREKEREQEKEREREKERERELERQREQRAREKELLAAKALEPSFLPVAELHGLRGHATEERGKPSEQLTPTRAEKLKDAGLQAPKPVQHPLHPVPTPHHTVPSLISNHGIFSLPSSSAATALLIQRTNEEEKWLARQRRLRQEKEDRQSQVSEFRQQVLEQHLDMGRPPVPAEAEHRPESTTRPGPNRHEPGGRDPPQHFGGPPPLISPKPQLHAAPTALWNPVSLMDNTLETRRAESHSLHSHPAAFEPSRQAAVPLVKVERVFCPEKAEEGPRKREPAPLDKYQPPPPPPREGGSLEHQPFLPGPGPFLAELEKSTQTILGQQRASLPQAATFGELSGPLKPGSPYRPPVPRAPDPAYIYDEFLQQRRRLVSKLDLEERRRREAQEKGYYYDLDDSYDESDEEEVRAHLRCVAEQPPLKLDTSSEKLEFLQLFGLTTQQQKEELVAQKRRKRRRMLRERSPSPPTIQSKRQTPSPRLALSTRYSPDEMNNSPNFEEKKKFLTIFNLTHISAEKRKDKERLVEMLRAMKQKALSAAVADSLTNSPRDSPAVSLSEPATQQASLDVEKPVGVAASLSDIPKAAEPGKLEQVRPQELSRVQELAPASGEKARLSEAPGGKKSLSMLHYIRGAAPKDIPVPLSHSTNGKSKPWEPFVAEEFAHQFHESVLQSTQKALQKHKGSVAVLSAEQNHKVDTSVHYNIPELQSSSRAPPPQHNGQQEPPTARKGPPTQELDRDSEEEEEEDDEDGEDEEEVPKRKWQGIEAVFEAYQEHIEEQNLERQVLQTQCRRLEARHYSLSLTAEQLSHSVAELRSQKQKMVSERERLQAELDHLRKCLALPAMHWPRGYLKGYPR
Chain of UniProt P21695 (P21695 whole entry, looked up): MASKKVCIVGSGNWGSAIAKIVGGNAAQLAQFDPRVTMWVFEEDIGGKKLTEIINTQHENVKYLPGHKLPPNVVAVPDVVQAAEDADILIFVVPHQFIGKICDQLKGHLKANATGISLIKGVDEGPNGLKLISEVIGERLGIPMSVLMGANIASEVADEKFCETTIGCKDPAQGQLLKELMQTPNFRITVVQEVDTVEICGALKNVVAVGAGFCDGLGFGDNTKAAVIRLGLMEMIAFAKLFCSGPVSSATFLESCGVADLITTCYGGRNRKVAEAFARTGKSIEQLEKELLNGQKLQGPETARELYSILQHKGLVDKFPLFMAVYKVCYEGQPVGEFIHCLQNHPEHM
Chain of UniProt O14976 (O14976 whole entry, looked up): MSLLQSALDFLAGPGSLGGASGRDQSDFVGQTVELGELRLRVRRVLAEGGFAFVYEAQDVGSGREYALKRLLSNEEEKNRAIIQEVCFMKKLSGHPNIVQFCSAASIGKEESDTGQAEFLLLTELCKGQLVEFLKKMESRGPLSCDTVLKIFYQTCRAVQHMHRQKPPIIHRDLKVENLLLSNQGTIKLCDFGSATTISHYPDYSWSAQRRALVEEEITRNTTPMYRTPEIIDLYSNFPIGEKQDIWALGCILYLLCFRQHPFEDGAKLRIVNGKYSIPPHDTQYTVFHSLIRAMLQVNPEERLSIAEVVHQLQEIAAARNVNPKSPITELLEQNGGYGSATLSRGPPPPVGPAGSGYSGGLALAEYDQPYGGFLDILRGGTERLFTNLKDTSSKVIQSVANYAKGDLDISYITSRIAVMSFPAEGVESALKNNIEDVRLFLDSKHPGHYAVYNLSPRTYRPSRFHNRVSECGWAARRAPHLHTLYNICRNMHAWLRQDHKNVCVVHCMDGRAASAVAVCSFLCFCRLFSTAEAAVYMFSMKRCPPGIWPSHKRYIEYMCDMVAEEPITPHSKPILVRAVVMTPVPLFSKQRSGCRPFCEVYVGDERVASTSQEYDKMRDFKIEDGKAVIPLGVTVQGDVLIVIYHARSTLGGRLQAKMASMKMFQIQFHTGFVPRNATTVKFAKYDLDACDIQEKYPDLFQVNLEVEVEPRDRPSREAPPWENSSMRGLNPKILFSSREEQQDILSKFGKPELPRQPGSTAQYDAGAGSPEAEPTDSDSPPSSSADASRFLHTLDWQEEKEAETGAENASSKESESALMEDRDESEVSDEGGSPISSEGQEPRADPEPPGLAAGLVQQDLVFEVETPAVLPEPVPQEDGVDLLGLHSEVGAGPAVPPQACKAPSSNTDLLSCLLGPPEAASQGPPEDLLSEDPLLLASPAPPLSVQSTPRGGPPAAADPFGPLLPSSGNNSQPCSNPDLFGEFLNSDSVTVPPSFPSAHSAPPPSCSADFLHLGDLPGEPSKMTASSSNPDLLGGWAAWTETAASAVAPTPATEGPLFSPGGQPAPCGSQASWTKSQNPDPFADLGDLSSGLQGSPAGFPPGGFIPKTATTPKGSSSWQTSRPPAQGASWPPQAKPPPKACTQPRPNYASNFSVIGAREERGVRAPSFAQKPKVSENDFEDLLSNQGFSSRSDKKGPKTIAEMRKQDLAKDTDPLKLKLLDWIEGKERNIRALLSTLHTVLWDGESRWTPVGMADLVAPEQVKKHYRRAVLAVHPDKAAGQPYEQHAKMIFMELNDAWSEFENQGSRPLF
Chain of UniProt Q9Y324 (Q9Y324 whole entry, looked up): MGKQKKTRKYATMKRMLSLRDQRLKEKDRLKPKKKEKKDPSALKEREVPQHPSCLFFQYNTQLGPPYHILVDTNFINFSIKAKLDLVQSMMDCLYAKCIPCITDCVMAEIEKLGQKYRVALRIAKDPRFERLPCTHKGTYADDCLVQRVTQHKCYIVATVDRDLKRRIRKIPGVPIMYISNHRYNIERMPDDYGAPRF

Target | log2 fold change (erlotinib) | log2 fold change [1] | log2 fold change [2] | log2 fold change [3] | log2 fold change [4] | log2 fold change [5] | log2 fold change [6] | log2 fold change [7] | log2 fold change [8] | log2 fold change [9] | log2 fold change (IRAK-1-4 Inhibitor I) | log2 fold change (ibrutinib) | log2 fold change [10] | log2 fold change (ralimetinib) | log2 fold change [11] | log2 fold change [12] | log2 fold change [13] | log2 fold change (pinometostat) | log2 fold change [14] | log2 fold change [15]
IDI1 isoform 2 (UniProt Q13907) | 0.004 | -0.313 (active) | 0.03 | -0.012 | -0.033 | -0.004 | -0.038 | 0.034 | -0.02 | 0.002 | 0.052 | 0.034 | -0.01 | -0.04 | 0.1 | 0.077 | -0.002 | -0.012 | 0.04 | -0.099
HAUS4 (UniProt Q9H6D7) | -0.112 | 0.097 | 0.041 | -0.095 | 0.018 | -0.065 | -0.085 | -0.087 | -0.001 | 0.001 | – | 0.103 | -0.107 | 0.112 | 0.246 | -0.51 (active) | 0.139 | – | 0.095 | 0.048
GPD1 (UniProt P21695) | 0.55 | -0.084 | -0.075 | -0.305 | 0.129 | -0.149 | -0.003 | -0.047 | -0.043 | 0.032 | – | 0.059 | -0.066 | -0.141 | 0.079 | 0.268 | -0.051 | – | 0.096 | 0.009
FAT1 (UniProt Q14517) | -0.06 | – | -0.062 | 0.161 | – | -0.08 | 0.045 | – | -0.123 | 0.066 | 0.028 | 0.151 | – | -0.448 (active) | 0.01 | 0.162 | 0.683 | -0.095 | 0.019 | 0.091
GSE1 (UniProt Q14687) | – | – | – | – | – | -0.269 | -0.048 | – | – | – | – | 0.057 | – | -0.065 | – | – | 0.003 | – | 0.044 | –
GAB2 (UniProt Q9UQC2) | -0.035 | 0.149 | -0.033 | 0.231 | -0.04 | – | -0.294 | -0.196 | -0.29 | 0.012 | -0.097 | – | -0.573 | 0.059 | -0.242 | -0.616 | 0.094 | 0.081 | – | 0.004
HEATR3 (UniProt Q7Z4Q2) | -0.002 | – | -0.013 | 0.013 | – | -0.044 | 0.062 | – | -0.113 | 0.032 | -0.08 | 0.006 | – | 0.07 | -0.125 | -0.319 (active) | -0.137 | -0.032 | 0.216 | -0.196
FGG (UniProt P02679) | – | – | – | – | – | – | -0.05 | – | – | – | – | – | – | -0.048 | – | – | 0.231 | – | – | –
FCF1 (UniProt Q9Y324) | – | – | -0.392 | – | – | – | -0.075 | – | 0.034 | -0.138 | -0.083 | – | – | 0.223 | 0.032 | – | 0.074 | 0.334 | – | -1.04 (active)
HSPA2 (UniProt P54652) | 0.623 | -0.047 | – | -0.182 | 0.022 | 0.058 | -0.095 | 0.192 | – | – | 0.008 | -0.006 | -0.28 | 0.01 | – | -0.441 (active) | 0.041 | 0.05 | 0.023 | –
IGF2 isoform 3 (UniProt P01344) | -0.098 | – | – | 0.028 | – | – | – | – | – | – | 0.066 | – | – | – | – | -0.104 | – | -0.107 | – | –
FAT2 (UniProt Q9NYQ8) | 0.115 | – | 0.26 | -0.098 | – | 0.096 | 0 | – | -0.166 | 0.186 | 0.103 | 0.107 | – | 0.182 | -0.149 | -0.002 | 0.225 | 0.051 | – | 0.132
FMR1 (UniProt Q06787) | -0.301 | – | – | 0.154 | – | – | -0.121 | – | – | – | 0.091 | – | – | 0.036 | – | 0.149 | 0.056 | 0.153 | – | –
GAK (UniProt O14976) | 0.64 | -0.78 | -0.133 | -0.821 | 0.527 | – | 0.639 | 0.955 | 1.08 | -0.265 | -0.222 | – | 1.15 | 1.13 | -0.015 | -0.81 | 0.084 | 0.344 | -0.213 | -0.187
GOLGA6B (UniProt A6NDN3) | -0.069 | – | -0.054 | 0.116 | – | 0.036 | – | – | – | – | -0.034 | 0.013 | – | – | 0.025 | 0.165 | – | -0.137 | -0.19 | –
HBZ, A0A494C057 | 0.141 | – | – | -0.062 | – | -0.055 | – | – | – | – | – | 0.284 | – | – | – | -0.054 | – | – | -0.145 | –
GPS2 (UniProt Q13227) | -0.124 | – | 0.066 | -0.046 | – | 0.05 | -0.046 | – | 0.262 | 0.029 | -0.013 | -0.006 | – | -0.19 | -0.052 | 0.027 | -0.069 | 0.019 | 0.006 | -0.135
FCHO1 (UniProt O14526) | 0.065 | 0.104 | -0.032 | -0.011 | 0.07 | – | -0.144 | -0.061 | -0.005 | -0.029 | -0.114 | – | -0.593 (active) | -0.081 | -0.073 | 0.045 | 0.191 | 0.05 | 0.094 | -0.011
FRA10AC1 isoform 3 (UniProt Q70Z53) | -0.02 | 0.053 | -0.059 | -0.12 | -0.305 | 0.033 | – | -0.154 | -0.067 | 0.126 | 0.005 | -0.014 | 0.024 | – | -0.024 | 0.169 | – | 0.001 | -0.03 | -0.201
GOLGA8R (UniProt I6L899) | 0.377 | -0.394 | – | -0.019 | 0.078 | -0.008 | 0.058 | -0.049 | -0.097 | 0.302 | 0.003 | 0.04 | -0.106 | 0.247 | – | 0.227 | 0.177 | 0.035 | – | 0.201
GEMIN2 (UniProt O14893) | – | -0.086 | -0.428 (active) | – | 0.057 | -0.013 | -0.069 | -0.042 | – | – | -0.046 | 0.055 | -0.061 | 0.049 | -0.307 | – | 0.012 | -0.096 | 0.044 | –
FIZ1 (UniProt Q96SL8) | – | – | -0.272 | – | – | – | – | – | – | – | -0.14 | – | – | – | 0.017 | – | – | 0.123 | 0.121 | –
GBA2 (UniProt Q9HCG7) | 0.063 | 0.095 | 0.04 | 0.01 | 0.033 | -0.023 | – | 0.028 | 0.034 | 0.104 | -0.082 | -0.027 | -0.073 | – | 0.048 | 0.326 | – | 0.121 | 0.003 | -0.003
IDH3A isoform 2 (UniProt P50213) | 0.132 | -0.572 (active) | – | -0.084 | 0.135 | -0.017 | – | 0.039 | -0.052 | 0.164 | 0.196 | 0.008 | -0.004 | – | – | 0.153 | – | 0.011 | -0.033 | 0.059
